# HCMV inh: qHTS Assay for inhibitors of the human cytomegalovirus (HCMV) | 410,000 compounds, 4.5% hits | AID 1259415, 2018 | HFF cells, HCMV-luciferase reporter, 72 h; stronger effect = lower value | activity change, negative = inhibition, % at 57.5 µM; in the data active = activity change below about -60%; inconclusive = no clear call, values can overlap the other calls; inactive = above about -39%
#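 Steps: HFFs plated, 16 h 37C; compounds added; HCMV-luciferase added to MOI 1 PFU/cell; 72 h 37C; OneGlo reagent, 5 min room temperature; luminescence read, normalized to controls.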
# LASV entry inh: qHTS for Inhibitors of binding or entry into cells for Lassa Virus; 300,000 compounds, 1.2% hits; Potency, µM (top dose mostly 37.9 µM), inactives show at the top dose activity change, negative = inhibition, most hits filed as inhibitors; Lassa virus pseudotype entry inhibition, cell reporter; calls by dose curve; tested in HEK293 cells; also: potency is read from the fitted curve at half-maximal effect; nearly all actives have a fitted effect of over 50% in size
# MARV entry inh: qHTS for inhibitors of binding or entry into cells for Marburg Virus; Marburg virus pseudotyped entry inhibition, cell reporter; 300,000 compounds, 1.8% hits; Potency, µM (titrated, usually from 37.8 µM), without a hit: at the top dose activity change, negative = inhibition, usual class: inhibitors; calls by dose curve; tested in HEK293 cells; also: potency is read from the fitted curve at half-maximal effect
# FMDV inh: High Throughput Screening for Foot and Mouth Disease Virus Antivirals; 410,000 compounds, 1.2% hits; FMDV antiviral cell-based qHTS; AID 1159524, 2015; Potency, µM (top dose mostly 57.9 µM), inactives show top-dose activity change, negative = inhibition, most hits filed as inhibitors; calls by dose curve; tested in HEK293T cells; also: read-out not given here; potency is read from the fitted curve at half-maximal effect; nearly all actives have a fitted effect of over 45% in size
# * = called active by the depositor; ? = inconclusive; . = no result shown; [ ] = another dose, or the depositor's remark. This is a sample that favours compounds with a hit; in the whole collection about 6.2% have one here. % is scaled to controls: 0 for no effect and ±100 for the full control effect.
SMILES,HCMV inh,LASV entry inh,MARV entry inh,FMDV inh
O=C(CSc1nccc(=O)[nH]1)NCc1ccc2c(c1)OCO2,-14,.,.,-8%
O=C1NC(=O)N(Cc2ccc(F)cc2)C(=O)/C1=C\C=C\c1ccco1,-97*,.,.,28µM*
O=C(NNC(=S)Nc1cccc(C(F)(F)F)c1)c1ccc(Cl)cc1Cl,-66*,0%,?,-27%
O=C1c2ccc3c4c(ccc(c24)C(=O)N1CCCCO)C(=O)N(CCCCO)C3=O,-100*,.,.,?
Cc1nc(NC(=O)CSc2nnc(-c3ccc4c(c3)OCO4)o2)c(Cl)cc1Cl,-5,9%,5%,11%
COc1cccc(C(=O)N2CCC(c3nc4ccccc4s3)CC2)c1,-2,7%[46.1 µM],-28%[46.1 µM],-22%
COc1ccc(CNC(=O)C2CCN(C(=O)c3sccc3-n3cccc3)CC2)cc1,?,.,.,8%
c1ccc(-c2c[n+]3c(n2-c2ccccc2)CCC3)cc1,-37,.,.,?
O=C(Nc1ccc2nn(-c3ccccc3)nc2c1)c1ccc2c(c1)OCCO2,?,?,-20%[46.1 µM],25µM*
CC(OC(=O)c1ccco1)C(=O)NC1CCCC1 (stereo not given),-37,20%[46.1 µM],-11%[46.1 µM],11%
Cc1ccccc1-n1c(SCc2cc(=O)n3ccccc3n2)nc2[nH]ncc2c1=O,12,17%,-22%,-19%
O=S(=O)(Nc1ccc2c(c1)OCCO2)c1cnc[nH]1,-3,-1%,-5%[46.1 µM],-15%
Cc1cc(C)n(CCC(=O)Nc2ccc(-c3ccno3)cc2)n1,-22,.,.,-4%
CCSc1nnc(NC(=O)C2CC(=O)N(Cc3ccc(C)cc3)C2)s1 (stereo not given),12,-5%[46.1 µM],12%[46.1 µM],-6%
Cc1nnc(N2CCCC(C(=O)NCc3ccccc3)C2)c2nn(-c3ccccc3)c(C)c12 (stereo not given),1,17%[46.1 µM],.,9%
COc1ccccc1NC(=O)C1CCC(CNS(=O)(=O)c2ccc3c(c2)CC(C)N3C(C)=O)CC1 (stereo not given),-31,?,.,32µM*
CC(=O)N1c2ccccc2Oc2cc3ccccc3cc21,16,?,?,19%
O=C(/C=C/c1ccc(S(=O)(=O)N2CCOCC2)cc1)NC(=S)NCCCn1ccnc1,-82*,?,?,-10%
O=C(Nc1c2c(nn1-c1ccc([N+](=O)[O-])cc1)CS(=O)(=O)C2)C1CC1,-13,.,.,-10%
COc1ccc(C(=O)C2CCN(CC(=O)NCc3ccccc3)CC2)cc1,8,?,-9%[46.1 µM],?
CCN1CCN(c2ccc(S(=O)(=O)N3CCCCC3)cc2NC(=O)c2ccc(F)cc2)CC1,4,11%,?,-7%
Cc1nc2ncnn2c(N2CCN(C(c3ccccc3)c3ccccc3)CC2)c1C,-69*,?,-5%,0%
COc1cc(NC(=O)CN2C(=O)NC(c3ccccc3)(c3ccccc3)C2=O)cc(OC)c1,?,?,-12%[46.1 µM],-14%
CCOC(=O)c1c2c(n(-c3ccc(OC)cc3)c1C)C(=O)C(=O)c1ccccc1-2,.,2.2µM*,?,13µM*
COc1ccc(-c2cc(NC=O)c3ncc(-c4cccc(C(=O)NCCN(C)C)c4)n3c2)cn1,-63*,.,.,0%
SMILES,HCMV inh,LASV entry inh,MARV entry inh,FMDV inh
O=C(NCc1cccs1)c1cc(C2CC2)on1,19,.,.,31%
O=C1NC2C(O)C(O)C(O)C(O)C2c2cc3c(c(O)c21)OCO3 (stereo not given),-98*,0.14µM*,?,?
O=C(N/N=C(\Cc1ncc[nH]1)c1ccccc1)c1ccncc1,-91*,?,?,-22%
CN(C)C(=O)CSc1nc(-c2cccs2)c(-c2cccs2)[nH]1,-19,-11%,-6%,6%
CCOC(=O)c1c(-c2ccc(F)cc2)csc1NC(=O)c1c(-c2ccccc2)noc1C,-68*,8.9µM*,3.5µM*,-27%
CCOc1ccc(CCNC(=O)c2ccc(C)c(S(=O)(=O)N3CCOCC3)c2)cc1OCC,-5,?,?,22µM*
CC(C)n1ncc2c(C(=O)N3CCN(c4ccc(F)cc4)CC3)cc(-c3ccccc3)nc21,-70*,.,.,7%
Cc1nn(Cc2cccc(F)c2)c(C)c1NC(=O)c1ccc(COc2ccccc2Cl)cc1,-76*,-32%[14.3 µM],-8%,?
COc1ccc(OC)c(CN2CCN(CCCc3ccccc3)C(CCO)C2)c1 (stereo not given),-102*,.,.,-15%
Cc1nc2cc(NC(=O)C3(C)CCCN(C(C)C)C3)ccc2o1 (stereo not given),71,.,.,9%
Cc1cc(/C=N\NC(=O)CC(=O)NC2CCCCC2)c(C)n1-c1ccc(Cl)cc1,?,-6%,-14%,-16%
